Measured values: PubChem BioAssay (Tox21)
Results filed as inconclusive are left out. The source made the active and inactive calls. Unless noted, calls follow the shape of the full dose curve.

How the values were obtained:
[1] = Nuclear factor erythroid 2-related factor 2/antioxidant responsive element (Nrf2/ARE) small molecule agonists: qHTS cell viability counter screen in human keratinocytes (AID 1919968; active = well fitted curve in the direction sought with a large enough effect in the repeat runs; an effect the other way counts as inactive or inconclusive; also: nearly all actives have a fitted effect of over 55% in size)
Procedure, shortened: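 Cells of the KeratinoSens line were plated at 1,500 per well and left for 5 h before compound transfer from DMSO stocks. After a 23 h incubation (37 C, 5% CO2), CellTiter-Fluor was added. Signal was taken as fluorescence intensity 1 h later.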

[2] = Nuclear factor erythroid 2-related factor 2/antioxidant responsive element (Nrf2/ARE) small molecule agonists: luciferase reporter gene qHTS assay in human keratinocytes (AID 1919969); also: nearly all actives have a fitted effect of over 35% in size
[3] = target: Gonadotropin-releasing hormone receptor (Homo sapiens) (UniProt P30968); experiment: Human gonadotropin-releasing hormone receptor (GnRHR) small molecule agonists, calcium flux assay in GnRHR-HEK293 cells (AID 1920063); also: nearly all actives have a fitted effect of over 35% in size
Procedure, shortened: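 Compounds dissolved in DMSO are pin-transferred onto dye-loaded GnRHR-HEK293 cells, which were seeded 18 h before at 37 C/5% CO2. Calcium signal is read as fluorescence intensity at 1 s intervals for 3 min.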

[4] = target: KiSS-1 receptor (Homo sapiens) (UniProt Q969F8); experiment: Human kisspeptin (KISS1R) small molecule agonists, calcium flux assay in KISS1R-HEK293 cells (AID 1920064; active = well fitted curve in the direction sought with a large enough effect in the repeat runs; an effect the other way counts as inactive or inconclusive)
Procedure, shortened: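 Cell line: HEK293, stable human KISS1R. Dye loading 1 h at 37 C after 18 h culture. Read: kinetic fluorescence, 480/540 nm, 3 min at 1 s intervals.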

[5] = G protein-coupled receptor (GPCR) small molecule agonists, calcium flux assay: HEK293 wild type cell line counter screen (AID 1920065)
Procedure, shortened: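 Tox21 10K compounds, 15 concentrations each in triplicate, pin-transferred in DMSO onto dye-loaded cells; kinetic read at 480/540 nm for 3 min, 1 s intervals.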

[6] = p53 small molecule agonists, cell-based qHTS assay with human liver microsomes (AID 1963577);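 also: p53 response element beta-lactamase reporter cells with liver microsomes plus NADPH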
Procedure, shortened: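 Steps: plate p53RE-bla cells, incubate 5 h at 37 C; add compound in DMSO; add microsomes (0.5 mg/mL final) and NADPH (0.5 mg/mL final); incubate 16 h at 37 C; add LiveBLAzer, 2 h RT; read fluorescence.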

[7] = p53 small molecule agonists, cell-based qHTS assay with rat liver microsomes (AID 1963578)
Procedure, shortened: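 Metabolic activation is supplied by rat liver microsomes with NADPH (each 0.5 mg/mL final). p53RE-bla cells incubate with compound 16 h at 37 C; reporter activity is measured by LiveBLAzer fluorescence.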

[8] = p53 small molecule agonists, cell-based qHTS assay with human liver microsomes: qHTS cell viability counter screen (AID 1963579); also: nearly all actives have a fitted effect of over 45% in size
Procedure, shortened: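 After the 460/530 nm beta-lactamase read, CellTiter-Glo was added to the same wells and luminescence measured after 30 min at room temperature, giving viability of p53RE-bla cells treated 16 h with compounds plus microsomes and NADPH.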

[9] = p53 small molecule agonists, cell-based qHTS assay with rat liver microsomes: qHTS cell viability counter screen (AID 1963580); also: nearly all actives have a fitted effect of over 45% in size
Procedure, shortened: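 Counter screen for cytotoxicity under metabolic activation: rat liver microsomes and NADPH, 0.5 mg/mL final each, added with compounds to p53RE-bla HCT-116 cells; 16 h at 37 C, then ATP luminescence read.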

[10] = p53 small molecule agonists, cell-based qHTS assay: qHTS cell viability counter screen (AID 1963581); also: nearly all actives have a fitted effect of over 45% in size
Procedure, shortened: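 ATP content measured by luminescence in HCT-116 p53RE-bla cells treated 16 h at 37 C, same wells as the reporter screen.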

[11] = p53 small molecule agonists, cell-based qHTS assay (AID 1963582; active = well fitted activation curve with a large enough effect in the signal ratio in the repeat runs, not every such curve was filed as active; the % refers to the signal ratio)
Procedure, shortened: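 16 h compound exposure (37 C) of p53 response element–bla cells, preceded by 5 h recovery at 37 C/5% CO2; read-out via LiveBLAzer B/G FRET substrate, 2 h RT, fluorescence intensity.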

[12] = target: 5-hydroxytryptamine receptor 2A (Homo sapiens) (UniProt P28223); experiment: 5-hydroxytryptamine receptor 2A (HTR2A) small molecule agonists, cell-based qHTS assay (AID 1963587); also: nearly all actives have a fitted effect of over 30% in size
Procedure, shortened: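 HTR2A-CHO cells, plated 18 h at 37 C/5% CO2, dye-loaded 1 h at 37 C; compounds in DMSO added by pin tool (agonist mode). Intracellular calcium flux read as kinetic fluorescence on FDSS over 2 min at 1 s intervals.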

[13] = target: Muscarinic acetylcholine receptor M1 (Homo sapiens) (UniProt P11229); experiment: Cholinergic receptor muscarinic 1 (CHRM1) small molecule antagonists, cell-based qHTS assay (AID 1963588); also: nearly all actives have a fitted effect of over 40% in size
Procedure, shortened: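 Compounds were tested at 15 concentrations in three independent runs. Dye-loaded CHRM1-CHO cells were exposed 5 min at room temperature before stimulation by acetylcholine added at 50nM. Intracellular calcium was read kinetically on FDSS for 3 min.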

[14] = target: Muscarinic acetylcholine receptor M1 (Homo sapiens) (UniProt P11229); experiment: Cholinergic receptor muscarinic 1 (CHRM1) small molecule agonists, cell-based qHTS assay (AID 1963589); also: nearly all actives have a fitted effect of over 35% in size
Procedure, shortened: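 Homogeneous fluorescence calcium flux, agonist mode. Human M1-expressing CHO cells; compound dosed at 15 concentrations, three independent runs; signal sampled every 1 sec.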

[15] = cAMP Responsive Elements (CRE) small molecule agonists, cell-based qHTS assay (AID 1963590)
Procedure, shortened: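 HEK 293T cells stably bearing CRE-bla were plated at 2,000 cells per well and rested 18 h. Compounds, positive controls or DMSO were added for 3 h at 37 C. LiveBLAzer B/G substrate was then loaded for 2 h at room temperature.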

[16] = cAMP Responsive Elements (CRE) small molecule antagonists, cell-based qHTS assay (AID 1963591; active = well fitted inhibition curve with a large enough effect in the signal ratio in the repeat runs, not every such curve was filed as active; the % refers to the signal ratio)
Procedure, shortened: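 First, CRE-bla HEK293T cells settled 18 h at 37 C. Next, compound and 0.25 uM final NKH477 were applied for 3 h. Last, LiveBLAzer B/G substrate was loaded for 2 h at room temperature.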

[17] = target: Beta-2 adrenergic receptor (Homo sapiens) (UniProt P07550); experiment: Adrenergic beta2 receptor (ADRB2) small molecule antagonists, cell-based qHTS assay (AID 1963592); also: series mostly up to about 92 µM; nearly all actives have a fitted effect of over 50% in size
Procedure, shortened: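 Assay format: CHO-ADRB2 cells, 18-20hr seeding at 37C/5% CO2, then compound plus 1nM isoproterenol agonist mix for 0.5hr RT. Homogeneous time-resolved fluorescence cAMP detection after 1hr, expressed as 665/615 nm ratio.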

[18] = target: D(2) dopamine receptor (Homo sapiens) (UniProt P14416); experiment: Dopamine D2 receptor (DRD2) small molecule agonists, cell-based qHTS assay (AID 1963594); also: nearly all actives have a fitted effect of over 35% in size
Procedure, shortened: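 HEK293 cells stably expressing DRD2 were cultured 24 h at 37 C, then given Ro20-1724 (0.1 mM final) and compounds for 10 min at room temperature. NKH477 (200nM) was then added for 30 min. cAMP was read by HTRF.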

[19] = target: D(2) dopamine receptor (Homo sapiens) (UniProt P14416); experiment: Dopamine D2 receptor (DRD2) small molecule antagonists, cell-based qHTS assay (AID 1963595; active = well fitted inhibition curve with a large enough effect in the signal ratio in the repeat runs, with a control signal flat; the % refers to the signal ratio)
Procedure, shortened: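 In this cell-based antagonist screen, compounds act for 10 min at room temperature before a 30 min challenge with 12 nM quinpirole and 200 nM NKH477. cAMP is quantified by HTRF competition in DRD2-HEK293 cells containing 0.1 mM Ro20-1724.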

[20] = target: Beta-2 adrenergic receptor (Homo sapiens) (UniProt P07550); experiment: Adrenergic beta2 receptor (ADRB2) small molecule agonists, cell-based qHTS assay (AID 1963593);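 also: CHO cells stably overexpressing human ADRB2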
Procedure, shortened: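 CHO cells stably over-expressing ADRB2 were plated overnight at 37C, then dosed with compounds plus a stimulation mix containing 100uM IBMX and 25uM Ro-20-1724 for 0.5hr at room temperature. cAMP was measured by HTRF competition, 1hr.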

Measured: Potency

Sequence of D(2) dopamine receptor (Homo sapiens) (P14416 whole entry, looked up): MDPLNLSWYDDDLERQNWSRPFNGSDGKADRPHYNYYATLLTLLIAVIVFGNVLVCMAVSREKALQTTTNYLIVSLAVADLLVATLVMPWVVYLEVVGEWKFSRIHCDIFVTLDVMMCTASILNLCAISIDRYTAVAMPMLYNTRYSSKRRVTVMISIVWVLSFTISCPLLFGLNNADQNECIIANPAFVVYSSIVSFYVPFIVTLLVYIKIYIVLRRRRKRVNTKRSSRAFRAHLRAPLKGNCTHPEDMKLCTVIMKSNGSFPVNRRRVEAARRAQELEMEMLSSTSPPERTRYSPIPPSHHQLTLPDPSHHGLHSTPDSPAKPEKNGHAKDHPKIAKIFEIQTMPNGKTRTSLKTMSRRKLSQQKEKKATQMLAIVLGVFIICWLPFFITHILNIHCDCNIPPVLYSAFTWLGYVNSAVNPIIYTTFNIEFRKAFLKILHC
Sequence of Muscarinic acetylcholine receptor M1 (Homo sapiens) (P11229 whole entry, looked up): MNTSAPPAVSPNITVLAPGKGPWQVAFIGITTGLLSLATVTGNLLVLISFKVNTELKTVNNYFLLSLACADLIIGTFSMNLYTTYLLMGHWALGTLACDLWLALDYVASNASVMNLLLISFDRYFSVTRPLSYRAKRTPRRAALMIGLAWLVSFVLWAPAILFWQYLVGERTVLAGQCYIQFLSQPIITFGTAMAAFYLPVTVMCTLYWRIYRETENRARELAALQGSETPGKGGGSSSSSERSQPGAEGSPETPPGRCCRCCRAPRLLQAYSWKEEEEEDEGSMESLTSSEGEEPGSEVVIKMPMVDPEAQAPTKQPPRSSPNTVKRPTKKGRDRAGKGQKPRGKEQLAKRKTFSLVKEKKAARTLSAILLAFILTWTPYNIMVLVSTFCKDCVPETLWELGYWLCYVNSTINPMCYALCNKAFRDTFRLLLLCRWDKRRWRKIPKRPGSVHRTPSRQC
Sequence of 5-hydroxytryptamine receptor 2A (Homo sapiens) (P28223 whole entry, looked up): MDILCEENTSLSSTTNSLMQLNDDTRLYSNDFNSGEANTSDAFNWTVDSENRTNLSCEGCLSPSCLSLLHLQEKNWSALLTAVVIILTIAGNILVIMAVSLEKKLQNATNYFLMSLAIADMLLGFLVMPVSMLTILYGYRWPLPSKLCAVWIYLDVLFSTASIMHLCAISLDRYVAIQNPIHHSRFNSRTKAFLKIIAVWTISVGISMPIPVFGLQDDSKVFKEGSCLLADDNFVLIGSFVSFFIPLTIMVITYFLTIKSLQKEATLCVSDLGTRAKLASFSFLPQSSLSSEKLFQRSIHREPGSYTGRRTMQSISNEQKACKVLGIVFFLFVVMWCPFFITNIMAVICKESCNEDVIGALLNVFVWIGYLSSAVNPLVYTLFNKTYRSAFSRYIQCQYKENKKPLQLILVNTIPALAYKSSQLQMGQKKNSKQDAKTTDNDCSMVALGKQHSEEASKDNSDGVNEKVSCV
Sequence of Gonadotropin-releasing hormone receptor (Homo sapiens) (P30968 whole entry, looked up): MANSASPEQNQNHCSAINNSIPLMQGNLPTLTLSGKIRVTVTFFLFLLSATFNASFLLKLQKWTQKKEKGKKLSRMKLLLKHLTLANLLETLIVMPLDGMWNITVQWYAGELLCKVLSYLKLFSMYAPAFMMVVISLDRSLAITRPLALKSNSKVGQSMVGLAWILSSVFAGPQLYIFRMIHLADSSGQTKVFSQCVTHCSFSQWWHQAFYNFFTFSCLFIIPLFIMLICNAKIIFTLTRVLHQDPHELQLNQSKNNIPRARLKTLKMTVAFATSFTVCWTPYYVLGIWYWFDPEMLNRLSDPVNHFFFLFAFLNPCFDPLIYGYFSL
Sequence of Beta-2 adrenergic receptor (Homo sapiens) (P07550 whole entry, looked up): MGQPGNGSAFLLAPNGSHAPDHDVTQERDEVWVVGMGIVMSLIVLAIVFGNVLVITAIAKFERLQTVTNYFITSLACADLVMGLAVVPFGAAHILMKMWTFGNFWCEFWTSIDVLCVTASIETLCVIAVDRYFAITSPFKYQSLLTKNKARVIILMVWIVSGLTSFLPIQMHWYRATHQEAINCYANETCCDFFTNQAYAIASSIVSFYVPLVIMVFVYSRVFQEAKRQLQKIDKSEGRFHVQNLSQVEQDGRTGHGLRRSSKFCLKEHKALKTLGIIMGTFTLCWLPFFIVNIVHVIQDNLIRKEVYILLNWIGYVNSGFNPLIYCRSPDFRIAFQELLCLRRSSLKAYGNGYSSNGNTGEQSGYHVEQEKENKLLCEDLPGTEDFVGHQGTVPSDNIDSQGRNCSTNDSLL
Sequence of KiSS-1 receptor (Homo sapiens) (Q969F8 whole entry, looked up): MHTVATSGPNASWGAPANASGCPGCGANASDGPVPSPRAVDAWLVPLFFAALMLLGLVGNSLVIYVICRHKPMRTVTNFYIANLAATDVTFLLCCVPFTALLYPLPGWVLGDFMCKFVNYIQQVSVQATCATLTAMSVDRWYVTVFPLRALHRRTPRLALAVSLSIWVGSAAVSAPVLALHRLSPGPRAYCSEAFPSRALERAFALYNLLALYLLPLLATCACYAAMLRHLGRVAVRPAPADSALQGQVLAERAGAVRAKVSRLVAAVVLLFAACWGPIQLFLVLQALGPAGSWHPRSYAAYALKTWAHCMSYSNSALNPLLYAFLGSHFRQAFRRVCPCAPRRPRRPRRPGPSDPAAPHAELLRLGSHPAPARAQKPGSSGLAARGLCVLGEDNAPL

CC1(N)CCC(C(C)(C)N)CC1 (configuration not stated)
not listed: [20]
inactive: all other assays above

Nc1ccc(S(=O)(=O)Nc2ccccc2)cc1
inactive: all assays above

CN(C)CCN1CCOCC1
not listed: [17] | [18] | [20]
inactive: all other assays above

OC[C@@H](O)[C@@H](O)CO
not listed: [20]
inactive: all other assays above

Cc1ccc(CCn2c3c(c4cc(Cl)ccc42)CN(C)CC3)cn1
not listed: [20]
inactive: all other assays above

FC(F)(F)c1ccc(Cl)cc1Cl
not listed: [17]
inactive: all other assays above

C=CCSCC1Nc2cc(Cl)c(S(N)(=O)=O)cc2S(=O)(=O)N1 (configuration not stated)
not listed: [20]
inactive: all other assays above
